# From PubChem BioAssay (NCI)
# Compounds without any hit were thinned out: in the full panel of roughly 83,000, 20% have a hit.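 48-hour exposure, single concentration, 96-well plates; percent growth endpoint where 0 means no net growth. Active: below 10.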 Values without a mark were called inactive. Activity calls are given as the source filed them.
# Assays:
# Assay in all cases: NCI-60 one-dose screen, 48 h (100 = growth as untreated, 0 = no growth, -100 = all killed)
# Conditions in all cases: 10 µM unless noted
# T-47D breast = system: T-47D breast
# BT-549 breast = system: BT-549 breast
# MDA-MB-435 melanoma = system: MDA-MB-435 melanoma
# SW-620 colon = system: SW-620 colon
# MCF7 breast = system: MCF7 breast
# HCT-116 colon = system: HCT-116 colon
# HCC-2998 colon = system: HCC-2998 colon
# KM12 colon = system: KM12 colon
Compound,growth (T-47D breast),growth (BT-549 breast),growth (MDA-MB-435 melanoma),growth (SW-620 colon),growth (MCF7 breast),growth (HCT-116 colon),growth (HCC-2998 colon),growth (KM12 colon)
CCc1nc(N)nc(N)c1C#CC(C)c1ccc(-c2ccncc2)cc1Cl (configuration not stated),24%,23.3%,22.1%,20.8%,14.2%,13.6%,25.4%,12.7%
Cn1cccc1-c1nc2c3c(ccc2[nH]1)C(=O)c1ccccc1C3=O,-18.8% (active),71.7%,105%,105%,11.6%,83.7%,86.3%,73.6%
CSc1nc(Nc2cccc(NC(=O)/C(C#N)=C/c3c(Cl)cccc3Cl)c2)c(C#N)c(-c2cccc([N+](=O)[O-])c2)n1,37.6%,71.6%,43.2%,38.1%,11.3%,35.6%,60.8%,78.3%
CCN1CCN(c2nc(NCCNc3ccnc4cc(Cl)ccc34)c3ccccc3n2)CC1,-10.8% (active),51.8%,-66.2% (active),1.44% (active),18.6%,1.44% (active),35.8%,7.58% (active)
COc1cccc(-c2nc3sccn3c2-c2ccnc(NCCCNS(=O)(=O)c3c(Cl)cccc3Cl)c2)c1,5.35% (active),43.2%,64.5%,76.8%,65.8%,52.6%,84.8%,68.2%
Clc1ccc2c(NCCCCNc3nc(N4CCCCC4)nc4ccccc34)ccnc2c1,-46.7% (active),37%,-81.9% (active),-1.17% (active),15.8%,-17.7% (active),-16.5% (active),19.6%
CNc1ccc(-c2cc(=O)oc3ccc(Cl)cc23)cc1,66.8%,21.8%,-11.5% (active),23.3%,18.3%,10%,31.6%,15%
CCCCC/C(C=C(C#N)C#N)=C/c1ccccc1,76.1%,69.3%,27%,59.2%,38.5%,27.7%,88.3%,72.6%
COc1ccc2c(c1)c(-c1nonc1-c1cn(C)c3ccccc13)cn2C,33.5%,60.2%,1.09% (active),24.5%,24%,26.6%,45.4%,25.7%
COc1ccc(/C=C/C(=O)c2cc(O)ccc2O)cc1,89.8%,90.4%,75.8%,100%,94%,97.4%,106%,84.1%
CN1CCN(c2nc(NCCCCNc3ccnc4cc(Cl)ccc34)c3ccccc3n2)CC1,96.1%,74.6%,-10.5% (active),41.2%,51.3%,53.1%,57.4%,65.5%
Cc1ccc2c(C(C[N+](=O)[O-])c3ccccc3)c(-c3ccccc3)[nH]c2c1 (configuration not stated),16.5% [9.5 µM],47.5% [9.5 µM],-31% [9.5 µM] (active),13.7% [9.5 µM],15% [9.5 µM],24.4% [9.5 µM],54.9% [9.5 µM],18.4% [9.5 µM]
O=C(COc1ccc(/C=C2\CSc3ccccc3C2=O)cc1)Nc1nccs1,90%,112%,65.4%,17.3%,6.72% (active),48.2%,103%,13.8%
CSc1ccc(-c2n[nH]nc2-c2cc3ccccc3s2)cc1,44.9%,46.8%,-19% (active),23.7%,27.7%,30.5%,82.3%,32.2%
Cc1cc(N2CCCCC2)nc(NC2CCCC(Nc3ccnc4cc(Cl)ccc34)C2)n1 (configuration not stated),-58.5% (active),-67% (active),-92% (active),-66.7% (active),-50.2% (active),-86.6% (active),-62.3% (active),-29.7% (active)
NC1=C(Cl)C(=O)c2ccc(S(N)(=O)=O)cc2C1=O,-46.1% (active),-91.5% (active),-86.8% (active),-77.9% (active),-49.5% (active),-90.1% (active),-97.1% (active),-72.1% (active)
O=C1Nc2c(ccc(Cl)c2Cl)/C1=C\c1cc(C(F)(F)F)cc(C(F)(F)F)c1,-0.235% (active),14.9%,-53.4% (active),-77.6% (active),-3.68% (active),-61.3% (active),12.8%,-74.6% (active)
O=C1c2cc3c(cc2-c2c1c1ccc(Cl)cc1c(=O)n2CCCN1CCOCC1)OCO3,28.6%,59.6%,85.4%,57.2%,18.5%,56.3%,74.4%,75.2%
CCNC(=O)Oc1ccc(/C(=C(\C)c2ccc(Cl)cc2)c2ccc(OCCN3CCCCC3)cc2)cc1,27.8%,72.8%,43.4%,9.64% (active),21.7%,37.4%,75.1%,37.3%
COc1ccc(/C=C/c2nc3ccccc3nc2/C=C/c2ccc(OC)cc2)cc1,78.1%,104%,88.4%,92.6%,80.9%,89%,104%,99.6%
C[n+]1ccccc1/C=C/c1ccc2cccc(O)c2n1,97.6%,97.6%,114%,52.1%,97.3%,97%,95.2%,41.1%
O=C(CCl)Oc1ccc(-c2ccccc2)c(Br)c1,103%,104%,104%,104%,103%,108%,109%,104%
C=C(C)[C@@H]1CC[C@]2(C(N)=O)CC[C@]3(C)[C@H](CC[C@@H]4[C@@]5(C)C/C(=C/c6ccco6)C(=O)C(C)(C)[C@@H]5CC[C@]43C)[C@@H]12,80%,108%,98%,105%,79.8%,83.3%,117%,97.6%
CCOc1cc2ncc(C#N)c(Nc3ccc(OCc4cccc(F)c4)c(Cl)c3)c2cc1NC(=O)CC1CCSS1 (configuration not stated),-0.0513% (active),44.6%,-26.4% (active),90.4%,2.9% (active),-24.7% (active),-25.1% (active),-67.6% (active)
CN(C)S(=O)(=O)c1cccc(-c2nc3sc4c(c3c(=O)[nH]2)CCCC4)c1,-22.1% (active),31.9%,43.9%,13.7%,53.4%,-41.3% (active),-50.5% (active),43.9%
COc1ccc(S(=O)(=O)N2CC3(COC3)C2)cc1NC(=O)c1[nH]c(C)c2c1CCCCC2=O,37%,73.3%,45.5%,72.9%,21.9%,51.7%,58.7%,54.6%
CCOC(=O)c1cc(C(=O)c2ccc(O)c(O)c2)n2ccc(-c3ccn4c(C(=O)c5ccc(O)c(O)c5)cc(C(=O)OCC)c4c3)cc12,77.4%,96%,99.9%,96.1%,99.1%,98.2%,104%,97%
C#CCOc1ccc2ncnc(Nc3cccc(CNC(=O)C=C)c3)c2c1,87.9% [8.25 µM],96.4% [8.25 µM],97.1% [8.25 µM],107% [8.25 µM],87% [8.25 µM],104% [8.25 µM],106% [8.25 µM],109% [8.25 µM]
COc1cc(C)c(C2C(C#N)=C(N)Oc3n[nH]c(-c4cccs4)c32)cc1C(C)C (configuration not stated),84.4%,102%,105%,101%,91.5%,103%,93.5%,98.6%
